The results in this text go back to PubChem BioAssay (NCI).

Among the test systems are SK-MEL-2 melanoma; EKVX NSCLC; SN12C renal; UO-31 renal; TK-10 renal; ACHN renal; CAKI-1 renal; A498 renal; MOLT-4 leukemia; CCRF-CEM leukemia.
Test in all cases: NCI-60 one-dose screen, 48 h (100 = growth as untreated, 0 = no growth, -100 = all killed)
What all share (conditions): 10 µM

Compounds without any hit were thinned out: in the full panel of roughly 83,000, 20% have a hit.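 96-well plates, one dose, 48 hours. Percent growth reported; active if below 10.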 Unmarked numbers belong to inactive results. Calls of active or inactive are those of the source.

Take `O=C(NCc1cn(Cc2cccc(Oc3ccccc3)c2)nn1)c1cccnc1Nc1ccccc1`: the growth with SK-MEL-2 melanoma was 55.1%; with EKVX NSCLC it was 58.7%; in the assay with SN12C renal, 50.2%; in the assay on UO-31 renal, 54.4%; in the assay on TK-10 renal, 85.2%; with ACHN renal it was 54.5%. Besides, the growth in the assay on CAKI-1 renal was 48.1%; in the assay with A498 renal, 19.7%; in the assay with MOLT-4 leukemia, 38%.
As to `COc1ccc(-c2ccccc2)cc1C(=O)c1ccc(-c2ccccc2)cc1`, the growth is 58.9% in the assay on SK-MEL-2 melanoma; 88.8% with EKVX NSCLC; 96.6% in the assay with SN12C renal; 60.6% with UO-31 renal; 88.3% with TK-10 renal; 105% in the assay with ACHN renal. In addition, the growth in the assay with CAKI-1 renal is 52.2%; in the assay on A498 renal, 93.6%; in the assay on MOLT-4 leukemia, 65.9%.
Turning to `C=CCn1ccc(=O)nc1SC`, the growth was 107% in the assay on SK-MEL-2 melanoma; 104% in the assay on EKVX NSCLC; 104% in the assay on SN12C renal; 89% with UO-31 renal; 108% in the assay with ACHN renal; 106% in the assay with CAKI-1 renal. Besides, the growth is 104% with A498 renal, 104% with CCRF-CEM leukemia and 100% in the assay with MOLT-4 leukemia.
`Oc1ccc(/C=N\Nc2ccccn2)c(O)c1`: the growth in the assay with SK-MEL-2 melanoma was 46.3%; with EKVX NSCLC, 33%; with SN12C renal, 24.1%; in the assay with UO-31 renal, -19.7% (active); in the assay on TK-10 renal it was 61.6%; in the assay with ACHN renal, 7.03% (active). In addition, the growth with CAKI-1 renal was -15.3% (active); with A498 renal, 70.7%; with CCRF-CEM leukemia it was 8.18% (active); in the assay with MOLT-4 leukemia, 11.2%.
For `Nc1c(C(=O)Nc2ccccc2F)sc2nc3c(cc12)C(=O)CCC3`, the growth in the assay on SK-MEL-2 melanoma is 42.6%; in the assay on EKVX NSCLC it was 56.3%; in the assay on SN12C renal, 49.8%; in the assay on UO-31 renal it was 76%; in the assay with TK-10 renal it was 59.7%; with CAKI-1 renal it was 4.36% (active). Further, the growth in the assay with A498 renal was -1.01% (active); in the assay on CCRF-CEM leukemia, 26.8%; in the assay with MOLT-4 leukemia it was 73.6%.
As to `CC(=O)Nc1nc(C)c(C(=O)NNC=O)s1`, the growth with SK-MEL-2 melanoma is 62.7%; in the assay with EKVX NSCLC, 101%; with SN12C renal, 98.7%; in the assay on UO-31 renal, 100%; in the assay on ACHN renal it was 108%; in the assay on CAKI-1 renal, 109%. For the same molecule, the values for the growth with A498 renal, in the assay with CCRF-CEM leukemia and in the assay on MOLT-4 leukemia were 104%, 101% and 98.1%, respectively.
For the molecule `Nc1ccc2c(c1)Cc1cc(N)c(Cl)cc1-2`, the growth was 102% in the assay on SK-MEL-2 melanoma; 57.2% with EKVX NSCLC; 89.8% in the assay on SN12C renal; 52.6% in the assay on UO-31 renal; 115% in the assay on TK-10 renal; 94.1% in the assay with CAKI-1 renal. Moreover, the growth in the assay with A498 renal is 118%; in the assay on CCRF-CEM leukemia, 79.8%; in the assay on MOLT-4 leukemia, 90%.
Turning to `CCN(CC)CC(O)Cc1ccc(OC)cc1` (stereo not given), the growth in the assay on SK-MEL-2 melanoma is 96%; in the assay on EKVX NSCLC, 98.7%; with SN12C renal, 104%; with UO-31 renal it was 103%; with TK-10 renal, 96.5%; in the assay on ACHN renal, 108%. Also, the growth was 101% in the assay with CAKI-1 renal, 96.7% with A498 renal and 95.7% in the assay on MOLT-4 leukemia.
In the case of `CC(=O)Nc1nc(C)c(C(=O)N/N=C/c2cccn2C)s1`, the growth in the assay on SK-MEL-2 melanoma was 43.6%; in the assay with EKVX NSCLC it was 103%; with SN12C renal, 94.5%; in the assay on UO-31 renal, 93.7%; with ACHN renal, 107%; in the assay with CAKI-1 renal, 111%. Also, the growth with A498 renal is 89.6%; with CCRF-CEM leukemia it was 98.8%; in the assay on MOLT-4 leukemia, 100%.
As for `COc1cc(/C=C2\C(=O)Nc3cc(C)c(O)cc32)cc(OC)c1OC`, the growth with SK-MEL-2 melanoma was 79.3%; in the assay on EKVX NSCLC, 48.5%; in the assay with SN12C renal, 71.3%; in the assay on UO-31 renal it was 43%; with TK-10 renal, 85%; with CAKI-1 renal, 15.7%. Moreover, the growth was 98.2% with A498 renal, 16.3% in the assay on CCRF-CEM leukemia and 53% in the assay with MOLT-4 leukemia.
As to `Cc1cc(C#Cc2ccccc2)ccc1-n1c(/C=C/c2cc(O)ccc2O)nc2ccccc2c1=O`, the growth in the assay with SK-MEL-2 melanoma is -12.9% (active); with EKVX NSCLC it was -7.48% (active); in the assay with SN12C renal it was -5.43% (active); in the assay on UO-31 renal it was -27.9% (active); in the assay on TK-10 renal, 29.7%; with ACHN renal, 8.83% (active). The values for the growth in the assay with CAKI-1 renal, with A498 renal and in the assay with MOLT-4 leukemia were -5.93% (active), 41% and 3.81% (active), respectively.
As for `CCN(CC)CC(O)CNc1ccnc2cc(Cl)c(Cl)cc12` (stereo not given), the growth in the assay on SK-MEL-2 melanoma was 108%; in the assay on EKVX NSCLC, 92%; in the assay on SN12C renal, 79%; in the assay on UO-31 renal it was 53.7%; in the assay on TK-10 renal, 95.2%; with ACHN renal it was 98.4%. The growth in the assay on CAKI-1 renal was 80.7%; in the assay on A498 renal, 98.7%; in the assay with CCRF-CEM leukemia it was 94.9%; in the assay with MOLT-4 leukemia, 82.3%.
Consider `Cc1ccc(Cl)cc1Nc1nc(C(F)(F)F)ccc1C(=O)N/N=C/c1c(Cl)cccc1Cl`, for which the growth with SK-MEL-2 melanoma was 0.639% (active); in the assay on EKVX NSCLC, 4.91% (active); in the assay with SN12C renal it was 9.96% (active); with UO-31 renal, -23.3% (active); with TK-10 renal, 22.7%; with ACHN renal it was 0.0524% (active). In addition, the growth was -12.5% (active) in the assay on CAKI-1 renal, -13.3% (active) in the assay on A498 renal, -21.2% (active) in the assay with CCRF-CEM leukemia and 8.23% (active) with MOLT-4 leukemia.
